The campaign covered roughly 360,000 compounds. About 16,000 (4.4%) were called active. Another 9% or so got no clear call; they are omitted. Calls follow the shape of the dose curve; as a rule, active = well fitted inhibition curve with a large enough effect; inconclusive = small, poorly fitted or top-dose-only effect; inactive = no such curve, though single readings can be large or run the other way. What follows is part of a selection rich in actives, with near analogues and random picks from the rest. Entries that show only a call come without a potency.
The compounds below were run against Bromodomain adjacent to zinc finger domain protein 2B (Homo sapiens) (UniProt Q9UIF8) (assay: qHTS Assay for Inhibitors of BAZ2B). Settings: AlphaScreen BAZ2B-H3K14Ac peptide displacement; series mostly up to 114 µM.
Bromodomain adjacent to zinc finger domain protein 2B (Homo sapiens), sequence (Q9UIF8 whole entry, looked up, the tested form may be a part): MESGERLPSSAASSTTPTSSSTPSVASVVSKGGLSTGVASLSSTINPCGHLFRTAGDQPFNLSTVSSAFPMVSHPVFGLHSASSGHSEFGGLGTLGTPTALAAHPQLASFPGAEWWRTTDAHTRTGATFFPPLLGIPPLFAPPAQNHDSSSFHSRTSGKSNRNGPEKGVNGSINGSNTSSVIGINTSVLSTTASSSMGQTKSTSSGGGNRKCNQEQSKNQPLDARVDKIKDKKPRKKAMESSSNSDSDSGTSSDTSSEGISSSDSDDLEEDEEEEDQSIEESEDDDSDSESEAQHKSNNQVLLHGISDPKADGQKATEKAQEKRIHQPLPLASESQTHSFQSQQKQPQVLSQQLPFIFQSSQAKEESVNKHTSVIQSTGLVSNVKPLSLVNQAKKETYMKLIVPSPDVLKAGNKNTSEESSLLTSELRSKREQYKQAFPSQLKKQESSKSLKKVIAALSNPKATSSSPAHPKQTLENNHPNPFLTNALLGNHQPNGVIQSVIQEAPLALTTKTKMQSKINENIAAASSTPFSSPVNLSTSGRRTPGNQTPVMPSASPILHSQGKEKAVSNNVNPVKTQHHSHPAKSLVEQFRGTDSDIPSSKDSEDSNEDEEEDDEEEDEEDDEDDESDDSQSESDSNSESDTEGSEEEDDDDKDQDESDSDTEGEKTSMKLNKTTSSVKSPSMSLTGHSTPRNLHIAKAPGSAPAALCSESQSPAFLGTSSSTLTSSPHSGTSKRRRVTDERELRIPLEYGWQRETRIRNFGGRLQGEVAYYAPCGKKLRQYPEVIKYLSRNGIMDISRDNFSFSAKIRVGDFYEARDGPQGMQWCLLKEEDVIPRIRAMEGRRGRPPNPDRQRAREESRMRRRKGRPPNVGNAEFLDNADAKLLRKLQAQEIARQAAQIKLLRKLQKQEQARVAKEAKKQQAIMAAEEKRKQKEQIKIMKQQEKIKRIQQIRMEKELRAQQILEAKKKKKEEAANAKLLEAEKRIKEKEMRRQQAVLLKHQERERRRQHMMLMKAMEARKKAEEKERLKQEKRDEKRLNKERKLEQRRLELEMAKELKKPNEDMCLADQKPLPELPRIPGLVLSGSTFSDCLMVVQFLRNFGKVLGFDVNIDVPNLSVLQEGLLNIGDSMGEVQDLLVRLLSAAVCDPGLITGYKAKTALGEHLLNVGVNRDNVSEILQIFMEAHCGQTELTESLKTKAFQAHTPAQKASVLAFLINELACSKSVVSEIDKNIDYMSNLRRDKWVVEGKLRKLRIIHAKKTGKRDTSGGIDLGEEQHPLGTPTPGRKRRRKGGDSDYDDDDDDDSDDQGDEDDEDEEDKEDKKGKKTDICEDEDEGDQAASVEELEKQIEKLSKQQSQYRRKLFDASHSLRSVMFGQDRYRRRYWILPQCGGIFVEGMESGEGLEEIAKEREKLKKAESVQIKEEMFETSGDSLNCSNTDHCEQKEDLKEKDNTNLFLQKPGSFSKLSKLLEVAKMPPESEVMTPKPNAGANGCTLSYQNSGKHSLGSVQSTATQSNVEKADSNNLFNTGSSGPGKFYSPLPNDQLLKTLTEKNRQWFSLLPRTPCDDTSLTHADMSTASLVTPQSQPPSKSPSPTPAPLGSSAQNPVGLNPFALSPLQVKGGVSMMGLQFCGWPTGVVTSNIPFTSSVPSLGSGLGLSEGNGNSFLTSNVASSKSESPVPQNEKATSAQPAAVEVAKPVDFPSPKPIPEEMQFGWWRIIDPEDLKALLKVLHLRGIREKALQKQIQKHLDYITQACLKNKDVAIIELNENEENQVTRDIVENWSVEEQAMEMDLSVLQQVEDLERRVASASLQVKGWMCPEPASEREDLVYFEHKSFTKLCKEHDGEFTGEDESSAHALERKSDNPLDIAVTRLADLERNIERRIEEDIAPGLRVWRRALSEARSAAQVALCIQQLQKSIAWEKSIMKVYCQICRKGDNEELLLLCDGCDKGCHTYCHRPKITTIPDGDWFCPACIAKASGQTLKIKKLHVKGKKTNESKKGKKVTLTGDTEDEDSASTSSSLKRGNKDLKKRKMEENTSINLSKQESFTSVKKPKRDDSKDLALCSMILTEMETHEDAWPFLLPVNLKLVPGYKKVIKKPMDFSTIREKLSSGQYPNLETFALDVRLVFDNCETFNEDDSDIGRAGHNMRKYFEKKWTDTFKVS
Outline: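 Multi-concentration screen (max 110 uM) measuring displacement of acetylated histone H3 peptide from BAZ2B by AlphaScreen, using 50 nM protein, 50 nM peptide and 10 ug/mL streptavidin donor plus Ni-chelate acceptor beads.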
Also: nearly all actives have a fitted effect of over 60% in size.
Potency is read from the fitted curve at half-maximal effect.

SMILES | Potency
Cc1ccc(Nc2nc(Cl)c(C=O)s2)cc1 | inactive
Cc1ccc(Cl)cc1-n1ncc2c(N3CCC(C(N)=O)CC3)ncnc21 | inactive
Cc1ccc(C)c(S(=O)(=O)c2nnn3c2nc(N2CCOCC2)c2sccc23)c1 | inactive
COc1cccc(CNC(=O)CSc2c3c(nc4cc(Cl)ccc24)CCCC3)c1 | inactive
CCc1cccc(C)c1Nc1c(-c2ccc(N(C)C)cc2)nc2ncccn12 | 10 µM (active)
CC(=O)c1cc(C#N)c(SCC(=O)Nc2nccs2)nc1C | inactive
COc1ccc(CC(=O)Nc2nc3n(n2)C(c2ccccc2)CC(=O)N3)cc1OC (configuration not stated) | inactive
CCOc1cc(C(=O)O)ccc1OCCOc1ccccc1 | inactive
Cc1nn(C(C)C(=O)Nc2ccc(C(C)C)cc2)c(=O)c2c1sc1ccccc12 (configuration not stated) | inactive
COC/C=C/C1=CC2=CC(=O)C(C)(OC(=O)CCC(=O)OC)C(=O)C2=CO1 (configuration not stated) | 50.1 µM (active)
CN(NS(=O)(=O)c1cccs1)c1ncc(C(F)(F)F)cc1Cl | 56.2 µM (active)
O=C(Nc1nnc(C2CC(=O)N(c3ccc(Cl)cc3)C2)s1)c1ccco1 (configuration not stated) | inactive
Fc1ccc(C(Nc2ccc(Cl)c(C(F)(F)F)c2)c2nnc(-c3ccccc3)o2)cc1 (configuration not stated) | inactive
COc1ccc(CC(=O)NCCc2sc3nc(-c4ccc(OC)cc4)nn3c2C)cc1 | inactive
Cc1ccc2nc(CN3CCN(S(=O)(=O)c4ccc(C)c(C)c4)CC3)oc2c1 | inactive
COc1ccccc1-c1noc(CSc2nnc(-c3ccccc3)n2-c2ccc(C)c(C)c2)n1 | inactive
COc1ccc(C2C(C#N)=C(N)N(c3ncn[nH]3)C3=C2C(=O)CCC3)cc1 (configuration not stated) | 79.4 µM (active)
COc1cc([N+](=O)[O-])ccc1NC(=O)CN1CCCC1 | inactive
COc1cc(C2C(C#N)=C(N)Oc3n[nH]c(-c4ccccn4)c32)cc(OC)c1OC (configuration not stated) | inactive
COc1ccc(Nc2nc(=O)[nH]nc2C)cc1 | inactive
O=C(CN1CCCCCC1)Nc1ccc(Br)cc1Br | inactive
O=C(Nc1ccc2nc(SCC(=O)N3CCc4ccccc43)sc2c1)c1ccccc1F | inactive
COc1ccc(Cl)cc1NC(=O)Cn1c(=O)c2ccccc2n2nncc12 | inactive
Cc1ccccc1S(=O)(=O)N1[C@@H](c2cccc(Cl)c2)C(C(=O)O)=CC[C@H]1c1ccc(Cl)cc1 | 79.4 µM (active)
CC(C)(C)Nc1nc(-c2ccccn2)nc2ccccc12 | 50.1 µM (active)
S=C(NCCc1ccccc1)Nc1ccccc1 | inactive

SMILES | Potency
Nc1ccc(Nc2ccccc2)cc1 | 35.5 µM (active)
c1ccc(C2=Nc3cccc4cccc(c34)N2)cc1 | inactive
Cc1nn(-c2ccccn2)c2c1C(c1ccncc1)C1=C(CC(C)(C)CC1=O)N2 (configuration not stated) | inactive
COCCn1c(SCC(=O)c2cc(C)ccc2C)nc2cc(C(=O)NC3CCCC3)ccc2c1=O | inactive
O=c1cc(Cn2nnc(-c3ccc(Cl)cc3)n2)nc2sccn12 | inactive
Cc1cc(C(=O)O)ccc1[N+](=O)[O-] | inactive
FC(F)(F)c1cc(Nc2nc3ccccc3c3nncn23)ccc1Cl | inactive
COc1ccc(NC(=O)CSc2nccn2C2CCCC2)cc1OC | inactive
CCOC(=O)c1c(C)[nH]c(C)c1S(=O)(=O)N(C)CC(=O)N1CCN(c2ccccc2)CC1 | inactive
Cc1cccc(-c2nnc(SCC(=O)N3CCCc4ccccc43)o2)c1 | inactive
CCCN(C(=O)Cn1cc(S(=O)(=O)N2CCN(c3ccccc3F)CC2)c2ccccc2c1=O)c1cccc(C)c1 | inactive
O=C(COc1ccc(/C=N/NS(=O)(=O)c2ccccc2)cc1)NCCc1ccccc1 | inactive
CCN(CC)CCOc1ccc2c(c1)C(=NNC(=O)c1ccccn1)c1cc(OCCN(CC)CC)ccc1-2 | 20 µM (active)
CCOc1cccc(C(=O)Nc2nnc(S(=O)(=O)N(C)c3ccc(C)cc3)s2)c1 | inactive
COc1cccc(N2C(=O)C3CCCN3C2c2ccc(F)cc2)c1 (configuration not stated) | inactive
CCCNC(=S)N1CCC(NC(=O)c2ccc(OC)cc2)CC1 | inactive
Cn1cc(Cl)c(C(=O)NNC(=S)Nc2cccc(Cl)c2)n1 | inactive
CCOc1ccc(N(CC)S(=O)(=O)N2CCCC(C(=O)NCc3ccc(Cl)cc3)C2)cc1 (configuration not stated) | inactive
Cc1ccc(S(=O)(=O)N(Cc2nc(-c3ccc(Cl)cc3)no2)C2CCCCC2)cc1 | inactive
O=C(c1cc(-c2ccco2)nc2ccccc12)N(Cc1nnc(-c2ccc(Cl)cc2)o1)C1CC1 | inactive
CCOC(=O)c1c(NC(=O)CSc2nccc(=O)[nH]2)sc(C)c1C | inactive
Cc1cc(NC(=O)C2CCC(CNS(=O)(=O)c3ccc(Br)s3)CC2)ccc1Br (configuration not stated) | inactive
Cc1cc(C)cc(OC(C)C(=O)Nc2nc3c(s2)CCCC3)c1 (configuration not stated) | inactive
CCOc1ccc(C2C(C#N)=C(N)N(N(C)C)C3=C2C(=O)CCC3)cc1 (configuration not stated) | inactive
CC1CCCN(C(=O)c2cc(-c3ccco3)nc3ccccc23)C1 (configuration not stated) | inactive
O=C(Nc1ccc2nc(SCC(=O)N3CCCc4ccccc43)sc2c1)c1ccc(F)cc1 | inactive

SMILES | Potency
Cc1ccc(NC(=O)Nc2sc3nc4n(c(=O)c3c2C)CCC(C)CC4)c(Cl)c1 (configuration not stated) | inactive
Cc1noc(C)c1/C=N/Nc1ccc2ccccc2n1 | inactive
O=C(Nc1nnc(C2CC2)s1)c1cc(Cl)sc1Cl | inactive
C/C(CC(=O)Nc1ccc(N(C)C)cc1)=N\NC(=O)c1ccccc1F | inactive
COc1ccc(CCNC(=O)c2ccc3c(c2)sc2nc(-c4ccc(C)cc4)cn23)cc1OC | inactive
O=C(COC(=O)c1ccco1)NCc1ccc(Cl)cc1 | inactive
CCCCOC(=O)/C(C#N)=C/c1ccc(-c2cccc(C(F)(F)F)c2)o1 | inactive
O=C(CN1C(=O)C2C3CCC(C3)C2C1=O)Oc1ccc2ccccc2c1 (configuration not stated) | inactive
O=C(Nc1cccc2cccnc12)c1cccc(N2C(=O)CCC2=O)c1 | inactive
CC(C)(C)NC(=O)COC(=O)c1cc(Cl)ccc1[N+](=O)[O-] | inactive
CC(C)(C)n1c(=O)[nH]c2c(c1=O)CCC2 | inactive
COc1ccc(CCNc2ncnc3c2cnn3-c2ccc(C)cc2)cc1 | inactive
Cc1c(NC(=O)C(C)(C)C)cccc1-c1nc2ccccc2s1 | inactive
CCN(C(=O)CN1C(=O)/C(=C/c2ccc(F)cc2)SC1=S)C1CCS(=O)(=O)C1 (configuration not stated) | inactive
COc1ccc(NC(=O)c2sc3nc[nH]c(=O)c3c2C)cc1 | inactive
CC1CCCC(C)N1C(=O)CN1CCN(c2nc(-c3ccc(F)cc3)cs2)CC1 (configuration not stated) | 70.8 µM (active)
Nc1ccc(C(=O)Nc2ccccc2N)cc1 | inactive
CSc1nn(Cc2cccc(C)c2)c(N)c1S(=O)(=O)c1ccccc1 | inactive
O=C(C1CCCN(S(=O)(=O)c2cccc3nonc23)C1)N1CCN(c2ccccc2F)CC1 (configuration not stated) | inactive
Cc1cc(NC(=O)c2cccc(Cl)c2)ccc1-c1cc2ccccc2oc1=O | inactive
Cc1ccc(CN2CCC(CNC(=O)c3cnn(-c4ccccc4Cl)c3C3CCN(C(=O)OC(C)(C)C)CC3)CC2)cc1 | inactive
COCCNC(=S)N1CCC(NC(=O)C23CC4CC(CC(C4)C2)C3)CC1 | inactive
Cc1c(CC(=O)N2CCN(C(=O)C3COc4ccccc4O3)CC2)c(=O)oc2c(O)c(O)ccc12 (configuration not stated) | 7.94 µM (active)
COCCNC(=O)/C(C#N)=C/c1cccc(OCc2ccccc2)c1 | inactive
Cc1ccc2nc(COc3cccc(NC(=O)c4ccccc4Cl)c3)cc(=O)n2c1 | inactive
Oc1c(C=Nc2cccc3nsnc23)ccc2ccccc12 | 50.1 µM (active)

SMILES | Potency
Cc1nc2nc(NCc3cccc(Br)c3)[nH]n2c(=O)c1Cc1ccccc1 | inactive
O=c1[nH]n2c(-c3ccccc3)nc(O)c2c2ccccc12 | inactive
Cc1ccc(CNS(=O)(=O)c2ccc(C(=O)N(C)C)s2)cc1 | inactive
COC(=O)N/N=C/c1ccc(/C=N/NC(=O)OC)cc1 | inactive
Cc1ccccc1CNC(=O)CSc1nnc(C)c2c(C)n(-c3ccccc3)nc12 | inactive
COc1ccc(-n2cc(-c3ccccc3)c3c(=S)nc[nH]c32)cc1 | 79.4 µM (active)
CC(=O)c1c(C)n(-c2ccc(N(C)C)cc2)c2ccc(OCC(N)=O)cc12 | 50.1 µM (active)
O=C(Cc1cccs1)Nc1nnc(SCc2ccc(F)cc2)s1 | inactive
Cc1ccc(CCCOC(=O)C[N+]2(C)CCCC2)cc1 | 50.1 µM (active)
O=S(=O)(c1ccc(C2CCCCC2)cc1)N1CCN(c2ccc(Cl)c(Cl)c2)CC1 | inactive
Cc1cccc(Cc2c(C)nc3nc(SCc4ccccc4Cl)nn3c2C)c1 | inactive
Oc1ccc(CNc2ccccc2O)cc1 | 44.7 µM (active)
COc1ccc(Cl)cc1S(=O)(=O)N1CCC(c2ccncc2)CC1 | inactive
COc1ccc(-c2cc(C(=O)NC(Cc3c[nH]c4ccccc34)C(=O)O)c(C)o2)cc1OC (configuration not stated) | 50.1 µM (active)
COc1cc(-c2noc(-c3ccc(N4CCCC4)c([N+](=O)[O-])c3)n2)cc(OC)c1OC | inactive
COc1cc(C(=O)NC(=S)NCc2ccco2)cc(OC)c1OC | inactive
CC(=O)Nc1ccc(/C=C/C(=O)c2ccccc2)cc1 | inactive
CC1=C(C(=O)OCc2ccc(C)cc2)C(c2ccccc2Cl)CC(=O)N1 (configuration not stated) | inactive
Cc1ccc(Nc2nc(-c3ccc(O)cc3O)cs2)nc1 | 50.1 µM (active)
O=C(O)c1ccc(/C=N/NC(=O)c2ccc(Br)cc2)cc1 | inactive
CCOC(=O)N1CCN(C(c2cccnc2)c2ccc3cccnc3c2O)CC1 (configuration not stated) | 15.8 µM (active)
CSc1ccc(CCNC(=O)c2ccc3c(c2)nc2n3CCOC2)cc1 | inactive
CCc1nnc(NC(=O)c2nc3nccc(C)n3n2)s1 | 70.8 µM (active)
Cc1cc(CO)nn1-c1ccc([N+](=O)[O-])cc1 | inactive

Reference: PubChem BioAssay AID504333 (National Center for Advancing Translational Sciences (NCATS), 2011)
